Experimental findings from PubChem BioAssay (EPA / NIEHS) are described below.

Active and inactive are the calls of the source. How the source made its calls: active means hit-call score of the fitted dose curve at least 0.9, where 1 is the maximum; inactive means score below 0.9.

Read-out in the assay: cysteine-aspartic acid protease (CASP8), CASP8 (gene 841)
The assay can be described thus: LTEA_HepaRG_CASP8: Life Technologies and Expression Analysis (LTEA) Assay for cysteine-aspartic acid protease (CASP8) using HepaRG (AID 2283480). The conditions noted are these: mRNA level, 48 h; actives raise or lower the signal. As for the experimental part: LTEA_HepaRG is a cell based, multiplexed-readout assay that uses HepaRG, a human liver cell line, with measurements taken at 48 hours after chemical dosing on a 96-well plate.LTEA_HepaRG_CASP8 is one of 102 assay component(s) measured in the LTEA HepaRG cell culture assay. It is a marker of Cell proliferation, survival, death.Data from the assay component LTEA_HepaRG_CASP8 was analyzed into 1 endpoint. This assay endpoint, LTEA_HepaRG_CASP8, was analyzed with bidirectional fitting relative to DMSO as the negative control and baseline of activity. Using a type of inducible reporter, measures of mRNA induction for gain or loss-of-signal activity can be used to understand regulation of transcription factor activity. To generalize the intended target to other relatable targets, this assay endpoint is annotated to the protease intended target family, where the subfamily is cysteine protease.
A total of 1060 chemcials from the ToxCast library were tested in eight-point concentration-response experiments. Cell culture and cytotoxicity assays were conducted at Thermo Fisher Scientific's Custom Services facility (Madison, WI). A single lot of human HepaRG cells (Thermo Fisher Scientific, Frederick, MD) was used for the cell culture experiments. 96-well format collagen type I coated plates of human HepaRG cells were prepared using established methods. Briefly, cryopreserved HepaRG cells were thawed, plated at a density of approximately 100,000 cells/well in HepaRG Thaw, Plate, and General Purpose media (HPRG770, Thermo Fisher Scientific), and incubated for 48 hours. 0.5% DMSO was selected as vehicle control to balance the requisite need of DMSO in HepaRG cultures to maintain differentiation (for example, baseline metabolism, proportions of hepatocytes vs. cholangiocytes), while enabling further hepatic receptor pathway activation (for example, PXR and CAR) in response to chemical exposure. 48 hours after plating, the culture medium was replaced with HepaRG Serum-Free Incudtion Media. Cells were exposed to each test chemical in duplicate and maintained in CO2 incubators for another 48 hours. Chemical plates were thawed to room temperature and 200x concentrations of treatment groups were prepared. 8-point conentration-reponse curves were made with the highest exposure at 100 uM, followed by half-log dilutions, all in 0.5% DMSO. Each test plate contained variouse controls, induction positive controls (1mM phenobarbital), cytotoxicity positive controls ([…] aflatoxin B1), vehicle controls (0.5% DMSO), and total lysis controls (0.5% DMSO). Cell morphology images were taken using an Essen IncuCyte FLR automated microscope, with six 96-well plates imaged in about 24 minutes. Images were captured and exported and JPEG files. Spent culture media was transfered to black-well plates for the LDH assay, and remaining media was sorted at -80 C for later use. Cells were treated with RLT buffer and frozen until shipped for gene expression analysis. Total RNA was isolated from the cell suspension in 75 uL of Buffer RLT (Qiagen, Germantown, MD 20874) by Quintiles/Expression Analysis (Durham, NC) using a custom isolation procedure. Total RNA from each plate well was transferred to a preamplification plate. Fluidigm's 96.96 Dynamic ArrayTM (Fluidigm, Amsterdam, the Netherlands) technology was used for gene expression analyses by quantitative reverse transcription polymerase chain reaction (qRT-PCR, performed by Quintiles/Expression Analysis, Durham, NC)89. Standard TaqManTM Assays (Applied Biosystems/ThermoFisher Scientific, Foster City, CA) were used to assess the expression of 93 genes selected based on their selectivity and sensitivity to important hepatic receptors known to be modulated by environmental chemicals; importance in human hepatocyte functionality; and hepatotoxicity. […]
For `C#CCC1=C(C)C(OC(=O)C2C(C=C(C)C)C2(C)C)CC1=O` (stereo not given), the call was inactive. The same measure, in the same setting: with `CCCCOC(=O)[C@@H](C)Oc1ccc(Oc2ccc(C#N)cc2F)cc1` the entry was “inactive”; with `CCOC(=O)CC(SP(=O)(OC)OC)C(=O)OCC` (stereo not given), “inactive”; with `CCNc1nc(Cl)nc(NC(C)(C)C#N)n1`, “inactive”.

A word on the AC50: it is the concentration giving half of the maximal activity seen. As for `CNC(=O)ON=C(SC)C(=O)N(C)C`, the AC50 is 0.369 µM (active). As to `CCCSP(=O)(OCC)SCCC`, the outcome was inactive. On the same count and under the same terms, in the case of `CN(C)[C@@H]1C(=O)C(C(N)=O)=C(O)[C@@]2(O)C(=O)C3=C(O)c4c(O)cccc4[C@@](C)(O)[C@H]3[C@H](O)[C@@H]12` it was “inactive”; in that of `CC1=NNC(=O)N(/N=C/c2cccnc2)C1`, “inactive”; in that of `Cc1cc(C2CC2)nc(Nc2ccccc2)n1`, “inactive”. On the same count and under the same terms, in the case of `Nc1nc(N)nc(NC2CC2)n1` it was “inactive”. As for `CCCCSP(=O)(SCCCC)SCCCC`, the compound was called inactive. Regarding `CCCSP(=O)(OCC)Oc1ccc(Br)cc1Cl` (stereo not given), the call was inactive. For the compound `CCOP(=O)(OCC)Oc1cc(C)nc(C(C)C)n1`, the compound was called inactive. Same read-out and setting: with `CCc1cnc(C2=NC(C)(C(C)C)C(=O)N2)c(C(=O)O)c1` (stereo not given) the entry was “inactive”; with `CCOP(=O)(SC(C)CC)N1CCSC1=O` (stereo not given), “inactive”. On the same count and under the same terms, with `CCOP(=S)(OCC)SCCSCC` the entry was “inactive”; with `CCCOCC(=Nc1ccc(Cl)cc1C(F)(F)F)n1ccnc1`, “inactive”; with `CCOP(=S)(Oc1cnc(C(C)(C)C)nc1)OC(C)C` (stereo not given), “inactive”. For the compound `CSC1=N[C@@](C)(c2ccccc2)C(=O)N1Nc1ccccc1`, the compound was called inactive.

With `O=c1ccc(=O)[nH][nH]1`, the outcome was inactive.

In the case of `CCc1cccc(CC)c1N(COC)C(=O)CCl`, the compound was classed as inactive. On the same count and under the same terms, in the case of `O=[N+]([O-])c1cc(C(F)(F)F)c(Cl)c([N+](=O)[O-])c1Nc1ncc(C(F)(F)F)cc1Cl` it was “inactive”; in that of `CCOP(=S)(OCC)Oc1ccc2c(C)c(Cl)c(=O)oc2c1`, “inactive”; in that of `C[N+]1(C)CCCCC1`, “inactive”.

In the case of `COP(=O)(NC(C)=O)SC` (stereo not given), the compound was classed as inactive. Still for that read-out and setting: with `CCC(=O)Nc1ccc(Cl)c(Cl)c1` the entry was “inactive”. On the same count and under the same terms, in the case of `CNC(=O)Oc1cccc2c1OC(C)(C)O2` it was “inactive”; in that of `CN(C)NC(=O)CCC(=O)O`, “inactive”. On the same count and under the same terms, in the case of `Cc1nn(-c2cc(NS(C)(=O)=O)c(Cl)cc2Cl)c(=O)n1C(F)F` it was “inactive”. As for `COP(=O)(OC)SCn1c(=O)oc2cc(Cl)cnc21`, the outcome was inactive. The same measure, in the same setting: in the case of `CCOP(=S)(OCC)Oc1ccc([N+](=O)[O-])cc1` it was “inactive”; in that of `O=C(O)c1cc(Oc2ccc(C(F)(F)F)cc2Cl)ccc1[N+](=O)[O-]`, “inactive”. Turning to `Nc1c(Cl)cc([N+](=O)[O-])cc1Cl`, the AC50 was 50 µM (active). For `CNc1cnn(-c2cccc(C(F)(F)F)c2)c(=O)c1Cl`, the compound was classed as inactive.

Consider `CSc1nnc(C(C)(C)C)c(=O)n1N`, for which the compound was classed as inactive. Still for that read-out and setting: with `CC[C@H](C)[C@H]1O[C@]2(C=C[C@@H]1C)C[C@@H]1C[C@@H](C/C=C(\C)[C@@H](O[C@H]3C[C@H](OC)[C@@H](O[C@H]4C[C@H](OC)[C@@H](NC)[C@H](C)O4)[C@H](C)O3)[C@@H](C)/C=C/C=C3\CO[C@@H]4[C@H](O)C(C)=C[C@@H](C(=O)O1)[C@]34O)O2` the entry was “inactive”; with `CCCCN(CC)c1c([N+](=O)[O-])cc(C(F)(F)F)cc1[N+](=O)[O-]`, “inactive”. Same read-out and setting: with `C[Si](Cn1cncn1)(c1ccc(F)cc1)c1ccc(F)cc1` the entry was “inactive”. Same read-out and setting: in the case of `N#CSCSC#N` it was “inactive”; in that of `CCOP(=O)(NC(C)C)Oc1ccc(SC)c(C)c1` (stereo not given), “inactive”.
